A number with no mark means an inactive call. Records with an inconclusive call do not appear. Activity calls are given as the source filed them. Unless noted, calls come from the whole dose curve; as a rule, active = well fitted curve in either direction with a large enough effect (not every such curve was filed as active); inconclusive = small, poorly fitted or top-dose-only effect, or another doubt; inactive = flat fitted curve, though single readings scatter.

Test [1] has as its target Lysosomal acid glucosylceramidase (Homo sapiens) (UniProt P04062). Kind of test: Glucocerebrosidase-p2 (AID 348; in the data active = potency below about 10 µM; note: potency is the fitted concentration of half-maximal effect). As to conditions: purified GBA, blue fluorogenic substrate, 40 min. The gist of the method:
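Normal human glucocerebrosidase (0.2 nM) with blue fluorogenic substrate (80 uM final) in citrate/phosphate pH 5.9 with 10mM sodium taurocholate, 0.01% tween-20; 40 min RT, NaOH/glycine stop; fluorescence Ex 365/Em 440; AC50 from a titration from 0.6 nM upwards.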

The nature of test [2]: AP1 Signaling Pathway (AID 357).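 Note: ME-180 reporter cells stimulated with EGF at its EC50 level; % is set by controls: 0 for no effect and ±100 for the full control effect.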 As to conditions: ME-180 AP-1-bla reporter, EGF-induced, beta-lactamase ratio, 5 h; at 7.69 µM (top of the series) unless noted. Put shortly:
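Titration-series screen for positive or negative modulators of EC50 EGF-induced signaling in ME-180 cells carrying an AP-1-driven beta-lactamase reporter. After 5 hours at 37 degrees Celsius, CCF4 460nm/530nm emission ratio gave %Activity; AC50 values derived.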

The target of test [3] is Cytochrome P450 1A2 (Homo sapiens) (UniProt P05177). The test can be described thus: p450-cyp1a2 (AID 410; calls by dose curve; note: potency is the fitted concentration of half-maximal effect;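 for activity change, negative = inhibition: -100% = full effect of reference inhibitor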). The conditions noted are these: recombinant CYP1A2, luciferin-ME demethylation, luminescence; series mostly up to 11.4 µM. Put shortly: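 20nM CYP1A2, 100uM Luciferin-ME (=Km), 100mM KPO4; cpd 10 min RT; +NADPH regen, 60 min RT; stop/detect 20 min; luminescence. Normalized to furafylline 57 uM = full inhibition.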

Test [4] can be described thus: NFAT Signaling Pathway (AID 444).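 Note: carbachol stimulus at about its EC50 of 1 µM final; % is set by controls: 0 for no effect and ±100 for the full control effect.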 As to conditions: Jurkat NFAT-bla M1, carbachol, beta-lactamase ratio, 5 h; at 7.69 µM (top of the series) unless noted. The gist of the method: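 Read-out: CCF4 FRET ratio (460 nm/530 nm) after 1 h RT dye loading, used for %activity and AC50 from titration series. Cells: Jurkat NFAT-β-lactamase/M1 line, treated with compound plus 1 uM carbachol for 5 h, 37 °C.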

Test [5] can be described thus: Stat Signaling Pathway (AID 446).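 Note: ME-180 cervical cancer cells given 40 pM IL-6 alongside compound; SIE-controlled beta-lactamase reporter measured as 460/530 nm FRET emission ratio; % is set by controls: 0 for no effect and ±100 for the full control effect.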 As to conditions: ME-180 (cervical carcinoma) SIE beta-lactamase reporter, IL-6 stimulated, 5 h; at 7.69 µM (top of the series) unless noted. The gist of the method:
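FRET read-out (405 nm excitation, 460/530 nm emission) of a beta-lactamase reporter under a STAT-inducible element in ME-180 cervical carcinoma cells. Cells with compound receive 40 pM IL-6 for 5 h. Values are normalised to AC90 stimulation and AC90 JAK-inhibitor controls.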

For test [6], the target named is Glucocorticoid receptor (Homo sapiens) (UniProt P04150). The test can be described thus: GR-GFP Redistribution (AID 450;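 active = compounds whose dose series gives a full or clear partial fitted curve of increased nuclear translocation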; note: potency is the fitted concentration of half-maximal effect). The conditions noted are these: U2OS GR-GFP nuclear translocation, laser cytometry, 2 h.
The target is the same in test [7]. The test can be described thus: GR-EFC Redistribution (AID 451; calls by dose curve; note: potency is the fitted concentration of half-maximal effect). As to conditions: CHO-K1 GR-EFC translocation, beta-gal luminescence, 2 h. Put shortly:
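Translocation of GR-ED fusion to nuclear EA restores b-gal, read by luminescence after 1 h room-temperature detection. Engineered CHO-K1 biosensor cells, 1,000/well, exposed 2 h at 37 C to titrations up to 46 uM final.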

Test [8] has as its target Mitogen-activated protein kinase 10 (Mus musculus) (UniProt Q61831). Kind of test: JNK3 AlphaScreen Assay (AID 530).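 Note: kinase came from lysate of stimulated human HepG2 cells; signal reports phosphorylation of biotinylated GST-cJun 1-79 at Ser73 with 10 µM ATP; % is set by controls: 0 for no effect and ±100 for the full control effect.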 The conditions noted are these: JNK3 lysate, c-Jun phosphorylation; series mostly up to 11.4 µM. The gist of the method: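 Kinase buffer: 20 mM Tris-HCl pH 7.6, 10 mM MgCl2, 1 mM DTT, 0.1 mM Na3VO4, 0.01% Tween-20; ATP 10 uM. Substrate biotin-GST-cJun(1-79), enzyme from activated HepG2 lysates. Detection by Ser73 phospho-antibody AlphaScreen.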

The target of test [9] is 3',5'-cyclic-AMP phosphodiesterase 4B (Homo sapiens) (UniProt Q07343). The test can be described thus: qHTS Assay for Inhibitors of PDE-IV (AID 607; active = well fitted activation curve with a large enough effect in the main read-out, with a control signal flat, not every such curve was filed as active; note: % of control where 0% means no effect). As to conditions: HEK293 ACTOne CNG channel cells, membrane potential fluorescence; series mostly up to 22.9 µM. The gist of the method:
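Cell-based read-out of cAMP via a modified cyclic nucleotide-gated channel and membrane potential dye (535/590 nm) in HEK293 cells expressing PDE4 endogenously. Compounds tested up to 22.9 uM final; 100 uM RO 20-1724 reference.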

Chain of 3',5'-cyclic-AMP phosphodiesterase 4B (Homo sapiens) (Q07343 whole entry, looked up): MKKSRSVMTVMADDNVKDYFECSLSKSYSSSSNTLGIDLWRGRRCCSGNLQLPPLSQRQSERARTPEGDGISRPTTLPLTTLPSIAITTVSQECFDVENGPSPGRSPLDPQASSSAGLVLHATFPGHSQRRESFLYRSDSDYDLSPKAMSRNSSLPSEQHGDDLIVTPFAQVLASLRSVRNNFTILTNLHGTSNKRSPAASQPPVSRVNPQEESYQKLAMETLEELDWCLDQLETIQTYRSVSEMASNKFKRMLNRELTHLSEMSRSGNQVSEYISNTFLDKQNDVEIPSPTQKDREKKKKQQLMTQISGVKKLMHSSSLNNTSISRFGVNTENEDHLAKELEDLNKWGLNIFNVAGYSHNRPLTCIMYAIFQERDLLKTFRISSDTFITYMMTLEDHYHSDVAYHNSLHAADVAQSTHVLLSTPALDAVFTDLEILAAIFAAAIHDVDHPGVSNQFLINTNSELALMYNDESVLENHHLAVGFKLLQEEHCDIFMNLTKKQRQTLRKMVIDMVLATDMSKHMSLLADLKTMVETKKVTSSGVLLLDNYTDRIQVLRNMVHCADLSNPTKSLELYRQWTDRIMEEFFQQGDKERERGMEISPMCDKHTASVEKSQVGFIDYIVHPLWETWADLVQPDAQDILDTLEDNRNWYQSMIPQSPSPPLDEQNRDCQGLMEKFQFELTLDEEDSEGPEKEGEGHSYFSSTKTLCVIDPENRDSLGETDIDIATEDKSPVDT
Chain of Lysosomal acid glucosylceramidase (Homo sapiens) (P04062 whole entry, looked up): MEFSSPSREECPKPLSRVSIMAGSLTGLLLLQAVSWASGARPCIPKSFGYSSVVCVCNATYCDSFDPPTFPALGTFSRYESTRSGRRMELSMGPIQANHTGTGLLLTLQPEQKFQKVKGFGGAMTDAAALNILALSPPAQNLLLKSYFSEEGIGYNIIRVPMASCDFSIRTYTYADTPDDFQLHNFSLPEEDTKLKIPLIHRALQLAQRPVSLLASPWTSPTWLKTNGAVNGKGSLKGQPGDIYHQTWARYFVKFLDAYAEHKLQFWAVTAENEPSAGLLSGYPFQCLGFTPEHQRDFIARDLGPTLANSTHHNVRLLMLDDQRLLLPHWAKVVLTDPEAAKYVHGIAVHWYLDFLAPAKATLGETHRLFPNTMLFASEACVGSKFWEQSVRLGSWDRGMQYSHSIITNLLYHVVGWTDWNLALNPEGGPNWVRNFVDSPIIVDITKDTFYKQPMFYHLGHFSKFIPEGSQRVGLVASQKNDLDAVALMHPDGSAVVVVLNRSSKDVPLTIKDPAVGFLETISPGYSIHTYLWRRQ
Chain of Glucocorticoid receptor (Homo sapiens) (P04150 whole entry, looked up): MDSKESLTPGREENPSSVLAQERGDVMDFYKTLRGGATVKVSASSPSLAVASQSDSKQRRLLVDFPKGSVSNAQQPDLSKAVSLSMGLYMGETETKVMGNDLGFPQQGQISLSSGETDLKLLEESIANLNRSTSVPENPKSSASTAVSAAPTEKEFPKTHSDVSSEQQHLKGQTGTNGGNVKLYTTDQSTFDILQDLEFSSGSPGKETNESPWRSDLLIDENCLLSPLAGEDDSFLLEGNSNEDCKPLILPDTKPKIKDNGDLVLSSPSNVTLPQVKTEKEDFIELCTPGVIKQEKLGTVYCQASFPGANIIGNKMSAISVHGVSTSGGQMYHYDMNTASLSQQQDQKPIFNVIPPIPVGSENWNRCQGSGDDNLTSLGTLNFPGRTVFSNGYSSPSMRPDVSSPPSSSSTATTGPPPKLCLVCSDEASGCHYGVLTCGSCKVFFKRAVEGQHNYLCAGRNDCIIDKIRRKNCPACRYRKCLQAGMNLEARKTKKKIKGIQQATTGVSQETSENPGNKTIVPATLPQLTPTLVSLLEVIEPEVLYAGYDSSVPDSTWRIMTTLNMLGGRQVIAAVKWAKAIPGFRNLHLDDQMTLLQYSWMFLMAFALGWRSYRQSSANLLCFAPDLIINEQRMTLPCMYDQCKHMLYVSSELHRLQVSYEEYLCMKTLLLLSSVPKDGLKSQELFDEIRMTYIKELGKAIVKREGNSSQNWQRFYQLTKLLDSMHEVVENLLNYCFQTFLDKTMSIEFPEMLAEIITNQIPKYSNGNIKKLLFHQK
Chain of Cytochrome P450 1A2 (Homo sapiens) (P05177 whole entry, looked up): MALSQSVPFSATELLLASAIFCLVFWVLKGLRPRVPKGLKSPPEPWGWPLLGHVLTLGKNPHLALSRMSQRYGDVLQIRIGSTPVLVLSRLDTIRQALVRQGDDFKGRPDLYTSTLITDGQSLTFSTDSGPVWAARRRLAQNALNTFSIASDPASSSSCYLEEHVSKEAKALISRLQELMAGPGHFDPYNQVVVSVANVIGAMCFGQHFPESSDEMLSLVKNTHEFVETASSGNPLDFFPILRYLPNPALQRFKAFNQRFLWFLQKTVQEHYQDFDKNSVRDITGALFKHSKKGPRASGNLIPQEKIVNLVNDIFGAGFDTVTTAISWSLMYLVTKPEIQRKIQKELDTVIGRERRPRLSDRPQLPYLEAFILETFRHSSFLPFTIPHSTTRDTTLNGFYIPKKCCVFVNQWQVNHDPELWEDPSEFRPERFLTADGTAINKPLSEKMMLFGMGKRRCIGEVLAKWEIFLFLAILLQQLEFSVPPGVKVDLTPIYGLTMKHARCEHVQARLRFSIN

As for `CC1=C(CC[C@H](C)CO)O[C@@H]2C[C@@H]3[C@H]4CC[C@H]5C[C@@H](O)CC[C@]5(C)[C@@H]4CC(=O)[C@@]3(C)[C@@H]12`, the Potency in [1] is above 11.4 µM; in test [6], above 46 µM; in [7], above 9.22 µM. Further, the activity change, negative = inhibition in test [2] was 12.3%; in test [3], -21.1% [at 2.29 µM]; in [4], -4.84%. For the same molecule, the activity, negative = inhibition in test [5] was -18.7%. Besides, the Potency result in test [8] and in [9] was “inactive” in each case.

For the molecule `N=C(N)SCc1cccc(-c2nc3ccccc3c(=O)o2)c1`, the Potency was above 11.4 µM in [1], above 46 µM in [6] and above 9.22 µM in test [7]. Further, the activity change, negative = inhibition in test [2] is 0.968%; in test [3], -10.3% [at 2.29 µM]; in test [4] it was 10.1%. In [5], the activity, negative = inhibition was 2.22%. The Potency entry in test [8] and in [9] was “inactive” throughout.

As for `O=C(O)C[C@H](Cc1ccccc1)C(=O)O`, the Potency in test [1] was above 11.4 µM; in test [6], above 46 µM; in [7] it was above 9.22 µM. Besides, the activity change, negative = inhibition in test [2] is 11%; in test [4], 2.62%. Further, the Potency entry in test [3], in test [8] and in [9] was “inactive” each time. In [5], the activity, negative = inhibition is -5.23%.

In the case of `CCCCN(c1ccccc1)c1ncnc2c1cnn2C`, the Potency in [1] is above 11.4 µM; in test [3] it was 0.631 µM (active); in test [6] it was above 46 µM; in [7], above 9.22 µM. Moreover, the activity change, negative = inhibition is -1.19% in test [2] and 12.1% in test [4]. In test [5], the activity, negative = inhibition is 5.06%. Moreover, the Potency result in test [8] and in test [9] was “inactive” throughout.

As to `CC1(C)O[C@@H]2O[C@H]([C@@H]3COC(C)(C)O3)[C@H](N)[C@H]2O1`, the Potency in [1] was above 11.4 µM; in test [6], above 46 µM; in [7] it was above 9.22 µM. Moreover, the results for the activity change, negative = inhibition in test [2], in test [3] and in [4] were 5.74%, 8.7% [at 2.29 µM] and 10.1%, respectively. Further, the activity, negative = inhibition in test [5] was 5.21%. Also, the Potency entry in [8] and in test [9] was “inactive” each time.

For the molecule `Cn1cnc([N+](=O)[O-])c1[Se]c1nc(N)nc2c1ncn2[C@@H]1O[C@@H](CO)[C@H](O)[C@@H]1O`, the Potency in [1] is above 11.4 µM; in test [6] it was above 46 µM; in [7] it was above 9.22 µM. In addition, the activity change, negative = inhibition in test [2] is 4.67%; in [3], -12.8% [at 2.29 µM]; in test [4] it was 8.52%. In test [5], the activity, negative = inhibition was 10.6%. Besides, the Potency result in [8] and in test [9] was “inactive” each time.

As to `Cn1c(=O)c2[nH]c(CS(=O)(=O)Cc3nc4c([nH]3)c(=O)n(C)c(=O)n4C)nc2n(C)c1=O`, the Potency in test [1] was above 11.4 µM; in test [6], above 46 µM; in test [7], above 9.22 µM. Also, the activity change, negative = inhibition in test [2] was -5.52%; in [3], -21.1% [at 2.29 µM]; in test [4] it was -4.99%. Also, the activity, negative = inhibition in [5] was -2.96%. For the same molecule, the Potency result in [8] and in test [9] was “inactive” throughout.

On to `O=C(O)c1ccccc1-c1ccccc1C(=O)Nc1ccc2c(c1)Cc1ccccc1-2`, for which the Potency in test [1] is above 11.4 µM; in [6] it was above 46 µM; in test [7], above 9.22 µM. The activity change, negative = inhibition was 6.9% in test [2], -7.1% [at 2.29 µM] in test [3] and -20.4% in test [4]. The activity, negative = inhibition in [5] was -24.1%. Also, the Potency entry in [8] and in [9] was “inactive” throughout.

With `NC(Cc1ccccc1)=NCC(=O)O`, the Potency was above 11.4 µM in test [1], above 46 µM in [6] and above 9.22 µM in test [7]. The activity change, negative = inhibition in test [2] was 2%; in test [4], -0.213%. Besides, the Potency entry in test [3], in [8] and in test [9] was “inactive” in each case. Moreover, in test [5], the activity, negative = inhibition was -4.46%.

Take `O=C(O)c1ccccc1NCn1c(=S)sc2ccccc21`: the Potency in test [1] is above 11.4 µM; in [3], 0.501 µM (active); in test [6] it was above 46 µM; in [7], above 9.22 µM. Besides, the activity change, negative = inhibition in [2] was 5.4%; in [4], 7.61%. Moreover, the activity, negative = inhibition in test [5] was -1.41%. Further, the Potency entry in test [8] and in test [9] was “inactive” each time.

`N=C(N)c1ccc(-c2ccc(-c3ccc(C(=N)N)cc3)o2)cc1`: the values for the Potency in test [1], in test [6] and in [7] were above 11.4 µM, above 46 µM and above 9.22 µM, respectively. Besides, the activity change, negative = inhibition in [2] is 7.04%; in test [4], 7.72%. Moreover, the Potency entry in test [3], in [8] and in test [9] was “inactive” each time. Moreover, the activity, negative = inhibition in test [5] is 10.3%.

Regarding `CC(C)(C)OC(=O)[C@H]([C@@H]1N[C@@H](C(=O)O)C(C)(C)S1)N1C(=O)c2ccccc2C1=O`, the figures for the Potency in test [1], in [6] and in test [7] were above 11.4 µM, above 46 µM and above 9.22 µM, respectively. In addition, the activity change, negative = inhibition in test [2] was -0.34%; in [3] it was -1.4% [at 2.29 µM]; in test [4] it was -5.29%. Also, the activity, negative = inhibition in test [5] is 3.62%. Moreover, the Potency entry in [8] and in test [9] was “inactive” each time.

Regarding `Cc1[nH]c(N)nc(=S)c1CCC(=O)O`, the Potency in test [1] is above 11.4 µM; in [6] it was above 46 µM; in test [7], above 9.22 µM. In addition, the activity change, negative = inhibition in test [2] is -7.6%; in [4] it was 1.85%. Also, the Potency entry in test [3], in [8] and in test [9] was “inactive” each time. For the same molecule, the activity, negative = inhibition in [5] was -3.94%.

Take `O=C(O)[C@@H]1[C@@H](C(=O)NCc2cccnc2)[C@@H]2C=C[C@@H]1O2`: the Potency in test [1] is above 11.4 µM; in test [6], above 46 µM; in test [7] it was above 9.22 µM. Also, the values for the activity change, negative = inhibition in test [2], in test [3] and in [4] were 8.06%, -0.4% [at 2.29 µM] and 2.31%, respectively. Further, in test [5], the activity, negative = inhibition was 0.333%. Also, the Potency result in test [8] and in test [9] was “inactive” each time.

In the case of `O=C(O)CCC(=O)c1ccc2sc3ccccc3c2c1`, the Potency in test [1] is above 11.4 µM; in [3] it was 3.98 µM (active); in test [6] it was above 46 µM; in test [7] it was above 9.22 µM. The activity change, negative = inhibition in test [2] was 3.02%; in [4], 7.45%. The activity, negative = inhibition in test [5] is -12.2%. The Potency entry in test [8] and in test [9] was “inactive” in each case.

For the origin of these results see PubChem BioAssay (NCATS).
